We go through 9 compounds from PubChem BioAssay.

Experiment [1] is described as follows: HepG2 liver cancer cell viability effects, profiling panel, resazurin fluorescence, 24 h, PK04 Diversity Set (AID 1172). Conditions: higher = more signal. On the technique in general: Resazurin is reduced to fluorescent resorufin, in cell work by metabolically active cells.
A short description of experiment [2]: basal S. cerevisiae growth modulation, no modifier, primary screen, OD600, strain BY4716, 24 h, basal condition (AID 1173). Conditions: OD600, 24 h, higher = more signal, called active from +8 up or from −8 down.
Experiment [3] is described as follows: MM1S myeloma cell viability, profiling panel, resazurin fluorescence, basal, 24 h, PK04 Diversity Set (AID 1174).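 Note: MM1S multiple myeloma cell line.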 Conditions: higher = more signal, called active from +8 up or from −8 down.
The target of experiment [4] is Dihydroorotate dehydrogenase (quinone), mitochondrial (Plasmodium falciparum (isolate 3D7)) (UniProt Q08210). Kind of experiment: PfDHODH enzyme inhibitors, primary screen, biochemical, C-terminal His tag, absorbance 600 nm (AID 1175).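 Note: recombinant parasite enzyme with a five histidine tag at its C terminus.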 The settings on record: DCIP absorbance 600 nm, higher = more signal, called active from +8 up or from −8 down.
Chain of Dihydroorotate dehydrogenase (quinone), mitochondrial (Plasmodium falciparum (isolate 3D7)) (Q08210 whole entry, looked up): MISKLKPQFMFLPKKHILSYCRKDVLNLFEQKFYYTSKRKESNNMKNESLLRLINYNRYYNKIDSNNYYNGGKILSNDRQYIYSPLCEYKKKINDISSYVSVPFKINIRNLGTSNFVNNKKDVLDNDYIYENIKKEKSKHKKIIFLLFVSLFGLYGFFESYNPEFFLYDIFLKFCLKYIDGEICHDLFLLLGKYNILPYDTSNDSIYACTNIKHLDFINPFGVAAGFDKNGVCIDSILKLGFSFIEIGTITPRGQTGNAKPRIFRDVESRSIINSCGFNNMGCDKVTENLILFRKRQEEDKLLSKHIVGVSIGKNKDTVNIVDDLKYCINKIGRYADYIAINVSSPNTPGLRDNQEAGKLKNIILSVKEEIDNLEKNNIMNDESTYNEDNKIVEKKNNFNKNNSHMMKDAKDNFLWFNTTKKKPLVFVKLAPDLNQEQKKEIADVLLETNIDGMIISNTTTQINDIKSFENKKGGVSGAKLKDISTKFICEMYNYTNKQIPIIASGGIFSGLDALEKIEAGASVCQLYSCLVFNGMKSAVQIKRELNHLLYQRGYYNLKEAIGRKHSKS
Experiment [5] in a line: P. aeruginosa biofilm formation inhibitors, primary screen, strain PAO1, LB-PBS medium, absorbance 600 nm (AID 1176). Conditions: P. aeruginosa PAO1 growth/biofilm, A600, 12 h; higher = more signal.
Experiment [6] can be described thus: S. cerevisiae RM11-1a growth modifiers, primary screen, strain RM11-1a, OD600, basal, 24 h (AID 1177).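 Note: cultures grown under basal conditions with no added stressor.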 Conditions: OD600, 24 h, higher = more signal, called active from +8 up or from −8 down.
The nature of experiment [7]: E. coli acrAB mutant growth effects, primary screen, E. coli filamentation inducers, strain DRC39, OD650, 24 h (AID 1178).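 Note: growth measured as culture turbidity by optical density at 650 nm.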 Conditions: higher = more signal, called active from +8 up or from −8 down.
Experiment [8] can be described thus: E. coli acrAB mutant growth effects, primary screen, E. coli filamentation inducers, strain DRC39, OD650, 48 h (AID 1179).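 Note: screen aims at cell division blockers that make cells filament.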 The settings on record: E. coli DRC39 delta-acrAB growth, higher = more signal, called active from +8 up or from −8 down.
Experiment [9] is described as follows: RPMI8226 myeloma cell viability, profiling panel, resazurin fluorescence, basal, 24 h, PK04 Diversity Set (AID 1180).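 Note: RPMI8826 multiple myeloma cell line at 5000 cells per well.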 The settings on record: higher = more signal.
Experiment [10] addresses E3 ubiquitin-protein ligase XIAP (Homo sapiens) (UniProt P98170). Kind of experiment: XIAP binders, primary screen, biophysical, small-molecule microarray, fluorescence 635 nm (AID 1181).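 Note: score merges 667 nm emission and signal to noise over triplicate slides.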 The settings on record: small-molecule microarray binding, higher = more signal.
Experiment [11] has as its system XIP peptide (Xip251-270) binding. Kind of experiment: small-molecule binders of XIP peptide, primary screen, biochemical, small-molecule microarray, fluorescence 635/667 nm, 0.1 µg/mL protein (AID 1182). The settings on record: fluorescent protein binding, 635 nm, higher = more signal, called active from +8 up or from −8 down.
Experiment [12] relates to XIP peptide (Xip251-270). In words: small-molecule binders of XIP peptide, primary screen, biochemical, small-molecule microarray, fluorescence 635/667 nm, 0.5 µg/mL protein (AID 1183). Conditions: small-molecule microarray binding, fluorescence 635 nm; higher = more signal.
The nature of experiment [13]: Plasmodium falciparum growth inhibition, primary screen, strain 3D7, DAPI fluorescence, 100 nL (AID 1184).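 Note: parasites grown inside human red blood cells in medium with human serum.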 Conditions: P. falciparum 3D7 growth, 3 d, higher = more signal.
Experiment [14] deals with Homeobox protein Hox-A13 (Mus musculus) (UniProt Q62424). Kind of experiment: inhibitors of HoxA13-DNA binding, primary screen, biochemical, fluorescence polarization, labeled oligonucleotide (AID 1185). The settings on record: 15 min, higher = more signal, called active from +8 up or from −8 down.
Chain of Homeobox protein Hox-A13 (Mus musculus) (Q62424 whole entry, looked up): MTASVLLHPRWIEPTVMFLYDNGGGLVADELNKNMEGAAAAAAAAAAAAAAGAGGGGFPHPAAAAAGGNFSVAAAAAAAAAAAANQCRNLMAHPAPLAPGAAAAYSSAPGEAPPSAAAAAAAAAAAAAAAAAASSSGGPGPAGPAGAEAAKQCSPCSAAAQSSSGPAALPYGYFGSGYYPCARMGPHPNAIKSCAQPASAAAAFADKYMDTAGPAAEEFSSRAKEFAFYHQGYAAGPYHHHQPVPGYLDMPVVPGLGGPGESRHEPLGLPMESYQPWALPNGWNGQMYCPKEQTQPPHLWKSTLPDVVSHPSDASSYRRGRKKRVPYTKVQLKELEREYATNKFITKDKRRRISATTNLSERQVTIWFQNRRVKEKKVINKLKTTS
Experiment [15] can be described thus: inhibitors of hydroxyurea-induced Chk1 phosphorylation, primary screen, imaging, HeLa, phospho-Chk1 antibody, percent positive cells (AID 1186). Conditions: hydroxyurea-induced phospho-Chk1 immunofluorescence imaging, higher = more signal.
Experiment [16] can be described thus: inhibitors of hydroxyurea-induced Chk1 phosphorylation, primary screen, imaging, HeLa, phospho-Chk1 nuclear intensity (AID 1187). Conditions: hydroxyurea-induced phospho-Chk1 immunofluorescence imaging, higher = more signal.

The source made the active and inactive calls. Unless noted, the rule behind the calls is not given here.

Chain of E3 ubiquitin-protein ligase XIAP (Homo sapiens) (P98170 whole entry, looked up): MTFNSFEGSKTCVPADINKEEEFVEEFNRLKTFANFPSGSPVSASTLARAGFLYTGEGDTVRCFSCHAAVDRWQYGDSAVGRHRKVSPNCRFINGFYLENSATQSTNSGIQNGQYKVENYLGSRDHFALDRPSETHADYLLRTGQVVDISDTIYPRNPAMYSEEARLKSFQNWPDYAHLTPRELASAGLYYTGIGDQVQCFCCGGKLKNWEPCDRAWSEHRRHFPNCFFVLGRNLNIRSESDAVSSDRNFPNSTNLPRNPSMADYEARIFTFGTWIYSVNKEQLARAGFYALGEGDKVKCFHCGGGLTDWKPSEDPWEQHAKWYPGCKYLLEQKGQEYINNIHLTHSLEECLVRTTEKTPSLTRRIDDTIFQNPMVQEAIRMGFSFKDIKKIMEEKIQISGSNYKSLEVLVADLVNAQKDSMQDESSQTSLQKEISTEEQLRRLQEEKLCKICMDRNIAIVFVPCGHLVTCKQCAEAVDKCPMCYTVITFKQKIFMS

For `CO[C@H]1O[C@H](CO)[C@@H](OC(=O)Nc2ccc3c(c2)OCO3)[C@H](OC(=O)Nc2ccccc2)[C@@H]1OC(=O)Nc1ccccc1`, the z-score in experiment [1] was -0.671; in experiment [2], -0.328 (inactive); in [3], -1.24 (inactive); in experiment [5], 0.345 (inactive); in [6], 1.13 (inactive); in [7] it was 0.399 (inactive). Besides, the z-score was -0.409 (inactive) in experiment [8]; -0.682 in [9]; -1.76 in experiment [13]; -5.39 (inactive) in experiment [14]; 0.171 (inactive) in experiment [15]; 0.889 (inactive) in experiment [16]. Further, the composite z-score in [4] was -0.0612 (inactive); in experiment [10], 0.319; in experiment [11], 1.06 (inactive); in experiment [12], 0.649.
Consider `CCC#CCN(Cc1ccccc1Br)[C@H](/C=C/c1ccccc1)[C@@H](O)Cc1ccccc1`, for which the z-score in [1] was 1.53; in experiment [2] it was 0.238 (inactive); in experiment [3] it was 0.753 (inactive); in [5], -0.553 (inactive); in experiment [6] it was 0.846 (inactive); in [7] it was 1.19 (inactive). Besides, the z-score in experiment [8] is 0.994 (inactive); in experiment [9], 0.0518; in experiment [13] it was -0.609; in experiment [14], 0.462 (inactive); in [15] it was -0.415 (inactive); in experiment [16], -0.241 (inactive). Further, the composite z-score in experiment [4] is 0.514 (inactive); in experiment [10] it was 0.0101; in [11], -0.276 (inactive); in [12], -0.613.
On to `C[N+](C)(C)CCCCNC(=O)[C@H]1C[C@H]2C(=O)NCC(=O)N2[C@H]1c1cccc(OCCO)c1`, for which the z-score was 0.052 in experiment [1]; 0.167 (inactive) in experiment [2]; -0.935 (inactive) in [3]; 1 (inactive) in experiment [5]; 0.105 (inactive) in [6]; -0.158 (inactive) in [7]. The z-score is -0.271 (inactive) in [8]; -1.15 in [9]; 0.312 in experiment [13]; -2.52 (inactive) in experiment [14]; 0.0452 (inactive) in [15]; -0.0729 (inactive) in experiment [16]. For the same compound, the composite z-score in experiment [4] was -29.2 (active); in experiment [10], 0.133; in experiment [11], 1.88 (inactive); in experiment [12] it was 0.839.
For the compound `CCCC[C@@H]1C[C@H]1[C@@H](NC(=O)c1cccs1)c1ccc(Cl)cc1`, the z-score was -0.513 in [1]; 0.831 (inactive) in experiment [2]; -0.0593 (inactive) in experiment [3]; 2.82 (inactive) in [5]; 0.595 (inactive) in experiment [6]; -0.249 (inactive) in [7]. The z-score was -0.586 (inactive) in [8]; 0.513 in [9]; -0.911 in experiment [13]; -0.736 (inactive) in experiment [14]; -0.207 (inactive) in [15]; 0.205 (inactive) in experiment [16]. The composite z-score is -3.8 (inactive) in experiment [4], 0.267 in experiment [10], 0.0874 (inactive) in experiment [11] and -0.0771 in experiment [12].
Turning to `Cc1ccc(S[C@]2(C(=O)NCCCN(C)C)CC(=O)N(Cc3ccccc3)[C@@H]2c2ccc(CO)cc2I)cc1`, the z-score in experiment [1] is -0.896; in experiment [2], -4.78 (inactive); in experiment [3], -2.94 (inactive); in [5] it was -0.369 (inactive); in experiment [6], -1.03 (inactive); in experiment [7], -0.361 (inactive). The z-score in [8] was -0.554 (inactive); in [9], -2.15; in [13], 0.0943; in [14], -2.06 (inactive); in experiment [15] it was 0.379 (inactive); in experiment [16] it was 0.637 (inactive). Also, the composite z-score was -1.38 (inactive) in experiment [4], -0.0848 in [10], 0.066 (inactive) in experiment [11] and 0.119 in [12].
On to `C=CCN1C(=O)[C@@]2(Cc3ccccc3)N=C(c3ccc(OCCCO)cc3)O[C@H]2c2ccccc21`, for which the z-score is -0.406 in [1]; -2.11 (inactive) in experiment [2]; -2.82 (inactive) in experiment [3]; 1.39 (inactive) in [5]; 0.414 (inactive) in experiment [6]; -0.304 (inactive) in experiment [7]. The z-score in experiment [8] was -0.239 (inactive); in [9] it was -4.23; in experiment [13], -1.92; in [14] it was -0.611 (inactive); in experiment [15] it was -0.0856 (inactive); in [16], -0.138 (inactive). Further, the composite z-score is 0.324 (inactive) in [4], 0.212 in experiment [10], 1.67 (inactive) in experiment [11] and 0.79 in experiment [12].
Regarding `COCCOC(=O)N1C(=O)[C@@]2(c3cc(C#CCNC(N)=O)ccc31)[C@H](C(=O)N1CCCCCCC1)[C@H]1C(=O)O[C@H](c3ccccc3)[C@H](c3ccccc3)N1[C@@H]2c1ccccc1OCCO`, the z-score was 0.0533 in experiment [1]; 1.41 (inactive) in experiment [2]; 0.188 (inactive) in experiment [3]; 2.08 (inactive) in experiment [5]; 2.43 (inactive) in experiment [6]; 0.532 (inactive) in experiment [7]. Also, the z-score is 0.614 (inactive) in experiment [8]; 0.368 in experiment [9]; -1.87 in experiment [13]; 3.73 (inactive) in experiment [14]; -0.0292 (inactive) in experiment [15]; -0.349 (inactive) in experiment [16]. In addition, the composite z-score in [4] was 0.641 (inactive); in [10] it was 0.291; in experiment [11], 0.252 (inactive); in experiment [12], 0.276.
On to `COCCOC(=O)N1C(=O)[C@@]2(c3cc(C#CCNC(N)=O)ccc31)[C@H](c1ccccc1OCCO)N1[C@H](c3ccccc3)[C@H](c3ccccc3)OC(=O)[C@H]1[C@@H]2C(=O)NC[C@H](O)c1ccccc1`, for which the z-score in [1] was 0.904; in experiment [2], 2.79 (inactive); in [3], 0.335 (inactive); in [5] it was 0.87 (inactive); in experiment [6], 2.1 (inactive); in experiment [7], 0.183 (inactive). For the same compound, the z-score in experiment [8] was -0.32 (inactive); in experiment [9], 0.152; in experiment [13], -1.84; in experiment [14] it was -3.26 (inactive); in experiment [15], 0.0689 (inactive); in experiment [16], -0.158 (inactive). In addition, the composite z-score is 1.03 (inactive) in experiment [4], -0.0911 in experiment [10], 0.88 (inactive) in experiment [11] and 0.8 in experiment [12].
For `CCCN1C(=O)[C@@]2(CCS(=O)(=O)c3ccccc3)N=C(c3ccc(OCCCO)cc3)O[C@H]2c2ccccc21`, the z-score in [1] was -0.561; in experiment [2], 1.27 (inactive); in [3], -1.03 (inactive); in [5], 0.469 (inactive); in experiment [6], 1.56 (inactive); in experiment [7], 0.861 (inactive). Moreover, the z-score in experiment [8] is 0.163 (inactive); in experiment [9], -2.15; in experiment [13], -2.56; in experiment [14], -3.2 (inactive); in [15], 0.128 (inactive); in experiment [16] it was 0.371 (inactive). For the same compound, the composite z-score was 2.02 (inactive) in experiment [4], -0.072 in experiment [10], 0.261 (inactive) in [11] and 0.678 in [12].
